Reference: PubChem BioAssay
Calls of active or inactive are those of the source.

Columns and labels:
[1] = molecular target: Albumin (Bos taurus) (UniProt P02769); experiment: compounds binding labelled BSA control protein – biochemical, small-molecule microarray, Alexa647 label, 635/667 nm fluorescence, artefact control for SMM control protein annotation, profiling panel (AID 1118); details: BSA-A647 binding, fluorescence 635 nm, higher = more signal;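 further: score merges 667 nm emission intensity and signal-to-noise per printed compound spot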
Chain of Albumin (Bos taurus) (P02769 whole entry, looked up): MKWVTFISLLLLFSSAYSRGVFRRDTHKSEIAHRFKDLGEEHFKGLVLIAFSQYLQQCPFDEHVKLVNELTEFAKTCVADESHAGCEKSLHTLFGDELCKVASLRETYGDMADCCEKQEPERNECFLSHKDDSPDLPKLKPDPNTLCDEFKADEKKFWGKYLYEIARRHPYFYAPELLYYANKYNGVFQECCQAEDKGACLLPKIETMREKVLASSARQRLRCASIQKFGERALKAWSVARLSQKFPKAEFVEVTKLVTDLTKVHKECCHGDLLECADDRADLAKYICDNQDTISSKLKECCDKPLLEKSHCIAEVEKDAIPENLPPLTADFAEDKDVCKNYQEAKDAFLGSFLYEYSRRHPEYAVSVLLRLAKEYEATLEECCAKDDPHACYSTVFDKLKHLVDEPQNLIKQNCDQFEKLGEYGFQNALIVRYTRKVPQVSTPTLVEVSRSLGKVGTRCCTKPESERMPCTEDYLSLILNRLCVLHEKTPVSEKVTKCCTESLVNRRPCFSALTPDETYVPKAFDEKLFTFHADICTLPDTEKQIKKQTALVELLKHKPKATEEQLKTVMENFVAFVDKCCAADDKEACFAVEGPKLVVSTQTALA

[2] = probe aXIP binding to arrayed compounds – biochemical, NeuroSMM set, 635/667 nm fluorescence, primary screen (AID 1119); details: small-molecule microarray, higher = more signal, called active from +8 up or from −8 down;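 further: probe is the protein aXip251-270 applied at 1 µg/mL to compound-printed slides; binding of probe to printed compounds measured as 667 nm fluorescence plus signal to noise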
[3] = probe aNOTCH3 binding on compound microarray – biochemical, small-molecule microarray, 635/667 nm fluorescence, primary screen (AID 1120); details: higher = more signal;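 further: probe is a biotin-tagged antibody raised against NOTCH3 rather than NOTCH3 protein; score merges spot fluorescence near 667 nm with spot signal to noise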
[4] = probe aNOTCH2 binding on compound microarray – biochemical, small-molecule microarray, 635/667 nm fluorescence, primary screen (AID 1121); details: higher = more signal;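 further: score merges feature fluorescence read at 667 nm with its signal to noise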
[5] = molecular target: Carbonic anhydrase 2 (Homo sapiens) (UniProt P00918); experiment: compounds binding carbonic anhydrase 2 – biochemical, small-molecule microarray, Alexa647-labelled CAII, profiling panel (AID 1122); details: CAII-A647 binding fluorescence, higher = more signal
[6] = COS7 lysate on small-molecule microarray, probe aHis, 635 nm (AID 1123); details: COS7 cell lysate, fluorescence, higher = more signal;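 further: z-score combines 667nm fluorescence intensity with signal-to-noise per printed compound spot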
[7] = probe aLAP1 signal on lysate-treated microarray – cell lysate, small-molecule microarray, COS7 lysate, primary screen (AID 1124); details: probe aLAP1, fluorescence, higher = more signal;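 further: lysate comes from COS7 cells expressing LAP1 and is applied at 0.3 µg/mL; score merges spot fluorescence near 667 nm with signal-to-noise over triplicate slides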
[8] = tested on: Sam68 (KHDRBS1); experiment: compounds binding KHDRBS1 protein – biochemical, small-molecule microarray, 635 nm fluorescence, primary screen (AID 1125); details: higher = more signal;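 further: score merges 667 nm channel intensity with signal to noise over triplicate slides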
[9] = tested on: Chordin-like protein 2 (CHRDL2); experiment: compounds binding chordin-like 2 – biochemical, small-molecule microarray, 635 nm fluorescence, primary screen (AID 1126); details: fluorescence 635 nm, higher = more signal;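 further: printed compound slides probed with Chrdl2 protein at 4 µg/mL for 1 h at 4 C; score merges 667 nm emission intensity with signal to noise over three replicate slides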
[10] = molecular target: Concanavalin-A (Canavalia ensiformis) (UniProt P02866); experiment: compounds binding concanavalin A lectin – biochemical, small-molecule microarray, Alexa647 label, 635 nm, artefact control for SMM control protein annotation, primary screen (AID 1127); details: ConA-A647 binding fluorescence, higher = more signal;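 further: z combines 667 nm emission intensity with signal-to-noise across three replicate slides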
Chain of Concanavalin-A (Canavalia ensiformis) (P02866 whole entry, looked up): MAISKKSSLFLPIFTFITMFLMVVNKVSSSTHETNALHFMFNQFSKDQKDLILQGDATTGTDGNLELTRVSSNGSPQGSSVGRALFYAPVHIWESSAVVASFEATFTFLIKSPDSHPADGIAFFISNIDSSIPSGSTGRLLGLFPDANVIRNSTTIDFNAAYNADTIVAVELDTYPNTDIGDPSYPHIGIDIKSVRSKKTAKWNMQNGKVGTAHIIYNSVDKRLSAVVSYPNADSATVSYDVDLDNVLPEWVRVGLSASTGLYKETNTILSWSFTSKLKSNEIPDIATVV

[11] = compounds binding Alexa647 anti-His antibody – biochemical, small-molecule microarray, 635 nm fluorescence, artefact control for SMM control protein annotation, primary screen (AID 1128); details: higher = more signal;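 further: score merges feature fluorescence with signal-to-noise for each printed compound spot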
[12] = tested on: Human papillomavirus type 1a E7 protein (residues 1-88); experiment: HPV1a E7 small-molecule binders, primary screen, biochemical, small-molecule microarray, residues 1-88, 635 nm (AID 1129); details: small-molecule microarray binding, fluorescence 635 nm; higher = more signal
[13] = molecular target: Focal adhesion kinase 1 (Homo sapiens) (UniProt Q05397); experiment: PTK2 protein binding on printed compound slides – biochemical, small-molecule microarray, 635/667 nm fluorescence, BSA, DTT, primary screen (AID 1130); details: 635 nm fluorescence, higher = more signal;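 further: composite of spot emission at 667 nm and signal to noise over triplicate slides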
Chain of Focal adhesion kinase 1 (Homo sapiens) (Q05397 whole entry, looked up): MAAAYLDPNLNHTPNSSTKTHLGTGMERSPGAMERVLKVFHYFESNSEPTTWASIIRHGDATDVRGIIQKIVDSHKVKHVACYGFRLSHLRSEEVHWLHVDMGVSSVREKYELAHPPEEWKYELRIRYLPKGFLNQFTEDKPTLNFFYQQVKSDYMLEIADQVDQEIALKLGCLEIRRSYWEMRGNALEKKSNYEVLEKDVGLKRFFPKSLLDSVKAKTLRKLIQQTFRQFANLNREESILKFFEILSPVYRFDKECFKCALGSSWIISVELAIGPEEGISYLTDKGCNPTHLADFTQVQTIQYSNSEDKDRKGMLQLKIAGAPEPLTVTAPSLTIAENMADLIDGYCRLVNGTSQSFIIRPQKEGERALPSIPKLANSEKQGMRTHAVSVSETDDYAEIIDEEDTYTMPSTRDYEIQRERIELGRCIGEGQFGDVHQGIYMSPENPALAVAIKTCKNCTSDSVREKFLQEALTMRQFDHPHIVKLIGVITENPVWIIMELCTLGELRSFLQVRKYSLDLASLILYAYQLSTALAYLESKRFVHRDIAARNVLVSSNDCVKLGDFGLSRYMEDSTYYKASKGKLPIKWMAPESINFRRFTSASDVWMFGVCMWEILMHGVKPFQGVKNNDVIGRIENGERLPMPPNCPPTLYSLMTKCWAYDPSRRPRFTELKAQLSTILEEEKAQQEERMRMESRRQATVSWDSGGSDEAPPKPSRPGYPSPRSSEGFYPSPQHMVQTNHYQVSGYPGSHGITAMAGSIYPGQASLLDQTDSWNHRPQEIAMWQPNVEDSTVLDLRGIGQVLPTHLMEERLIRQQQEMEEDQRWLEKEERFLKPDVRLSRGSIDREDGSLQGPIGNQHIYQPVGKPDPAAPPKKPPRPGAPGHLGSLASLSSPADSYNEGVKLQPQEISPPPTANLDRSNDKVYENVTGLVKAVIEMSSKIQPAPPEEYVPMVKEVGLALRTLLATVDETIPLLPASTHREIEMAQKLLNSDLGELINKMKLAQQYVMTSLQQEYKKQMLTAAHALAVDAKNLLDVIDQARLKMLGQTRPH

[14] = tested on: Fibrinogen (Alexa647-labelled); experiment: Alexa647-fibrinogen binding to printed small molecules – biochemical, small-molecule microarray, 635/667 nm fluorescence, artefact control for SMM control-protein annotation, profiling panel (AID 1131); details: fibrinogen-A647 binding fluorescence, higher = more signal;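 further: z-score merges 667 nm fluorescence with per-spot signal-to-noise over triplicate slides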
[15] = molecular target: Follistatin (Homo sapiens) (UniProt P19883); experiment: FST protein binding to printed compounds – biochemical, small-molecule microarray, 635/667 nm fluorescence, primary screen (AID 1132); details: 635 nm fluorescence, higher = more signal
Chain of Follistatin (Homo sapiens) (P19883 whole entry, looked up): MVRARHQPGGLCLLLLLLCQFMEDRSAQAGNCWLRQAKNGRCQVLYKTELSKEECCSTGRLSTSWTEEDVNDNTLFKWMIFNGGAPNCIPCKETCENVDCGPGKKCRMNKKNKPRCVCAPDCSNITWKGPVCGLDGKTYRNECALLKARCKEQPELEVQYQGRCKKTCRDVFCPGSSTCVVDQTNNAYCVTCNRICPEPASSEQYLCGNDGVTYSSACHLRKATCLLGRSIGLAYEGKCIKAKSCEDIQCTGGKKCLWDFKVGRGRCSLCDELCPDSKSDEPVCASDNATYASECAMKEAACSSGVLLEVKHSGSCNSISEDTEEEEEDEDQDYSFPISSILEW

[16] = molecular target: Fibroblast growth factor 2 (Homo sapiens) (UniProt P09038); experiment: basic fibroblast growth factor binding to printed compounds – biochemical, small-molecule microarray, 635/667 nm fluorescence, primary screen (AID 1133); details: FGF2, fluorescence 635/667, higher = more signal
Chain of Fibroblast growth factor 2 (Homo sapiens) (P09038 whole entry, looked up): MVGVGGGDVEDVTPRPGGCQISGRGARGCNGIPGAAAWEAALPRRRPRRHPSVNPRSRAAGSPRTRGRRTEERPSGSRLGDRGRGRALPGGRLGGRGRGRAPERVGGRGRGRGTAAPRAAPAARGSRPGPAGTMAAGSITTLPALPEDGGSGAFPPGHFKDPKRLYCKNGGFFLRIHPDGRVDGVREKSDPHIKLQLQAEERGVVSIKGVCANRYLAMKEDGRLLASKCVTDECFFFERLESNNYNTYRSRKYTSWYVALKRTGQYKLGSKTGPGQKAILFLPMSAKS

[17] = JC-1 mitochondrial potential readout, lung cancer cells – cell-based, A549, JC-1 fluorescence, basal, 24 h, 100 nL, profiling panel (AID 1138); details: higher = more signal;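 further: A549 lung adenocarcinoma cells under basal conditions with no added stimulus; test concentration not given here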
[18] = tested on: Lefty1; experiment: Lefty1 protein binding to printed compounds – biochemical, small-molecule microarray, 635/667 nm fluorescence, primary screen (AID 1139); details: fluorescence 635/667, higher = more signal
[19] = tested on: wheat germ agglutinin (Triticum aestivum), Alexa647-labelled; experiment: Alexa647-WGA lectin binding to printed small molecules – biochemical, small-molecule microarray, 635/667 nm fluorescence, artefact control for SMM control-protein annotation, profiling panel (AID 1140); details: WGA-A647 binding, 635 nm fluorescence, higher = more signal;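 further: score merges 667 nm feature emission with signal to noise over triplicate slides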
[20] = molecular target: Luciferin 4-monooxygenase (Photinus pyralis) (UniProt P08659); experiment: inhibition of purified Photinus pyralis luciferase – biochemical, luminescence, purified enzyme, 2006 set, primary screen (AID 1141); details: purified firefly luciferase, SteadyGlo luminescence, 30 min; higher = more signal, called active from +8 up or from −8 down;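 further: cell-free assay with purified firefly luciferase at 100 ng per well in PBS; test concentration not given here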
Chain of Luciferin 4-monooxygenase (Photinus pyralis) (P08659 whole entry, looked up): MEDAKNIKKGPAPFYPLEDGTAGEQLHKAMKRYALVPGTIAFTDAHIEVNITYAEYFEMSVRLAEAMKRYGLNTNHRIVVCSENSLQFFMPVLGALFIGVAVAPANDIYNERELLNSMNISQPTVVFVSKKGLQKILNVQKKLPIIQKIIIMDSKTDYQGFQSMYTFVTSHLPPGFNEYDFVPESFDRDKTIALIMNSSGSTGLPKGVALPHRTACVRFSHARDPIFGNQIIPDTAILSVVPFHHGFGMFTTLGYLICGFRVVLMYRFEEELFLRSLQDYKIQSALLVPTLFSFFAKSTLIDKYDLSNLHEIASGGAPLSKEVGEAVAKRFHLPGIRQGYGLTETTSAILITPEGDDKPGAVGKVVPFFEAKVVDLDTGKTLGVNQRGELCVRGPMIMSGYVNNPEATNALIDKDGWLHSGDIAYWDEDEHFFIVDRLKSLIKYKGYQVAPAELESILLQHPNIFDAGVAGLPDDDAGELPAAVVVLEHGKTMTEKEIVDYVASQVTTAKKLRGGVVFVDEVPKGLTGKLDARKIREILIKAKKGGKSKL

Compound | composite z-score [1] | composite Z-score [2] | composite z-score [3] | composite z-score [4] | composite z-score [5] | composite z-score [6] | composite z-score [7] | composite z-score [8] | composite z-score [9] | composite z-score [10] | composite z-score [11] | composite z-score [12] | composite z-score [13] | composite z-score [14] | composite z-score [15] | composite z-score [16] | z-score [17] | composite z-score [18] | composite z-score [19] | z-score [20]
CO[C@H]1O[C@H](CO)[C@@H](OC(=O)Nc2ccc3c(c2)OCO3)[C@H](OC(=O)Nc2ccc3c(c2)OCO3)[C@H]1OC(=O)Nc1ccc2c(c1)OCO2 | 0.733 | 0.204 (inactive) | 0.307 | -0.0483 | 0.7 | 2.73 | 0.804 | 1.29 | 0.138 | 1.07 | 2.47 | 1.22 | 0.0847 | 0.86 | 1.23 | 0.506 | -0.641 | 0.683 | 1.02 | -5.43 (inactive)
[N-]=[N+]=NCc1ccccc1[C@@H]1OC(c2ccc(OCCCO)cc2)=N[C@]1(Cc1ccccc1)C(=O)O | 0.188 | 1.38 (inactive) | -0.0362 | -0.0836 | 0.607 | 2.25 | -0.324 | 1.13 | -0.817 | 0.802 | 1.25 | 0.445 | 1.4 | 0.635 | 0.592 | 0.0221 | 1.36 | -0.548 | 0.536 | -1.44 (inactive)
COc1ccc([Si](C)(C)[C@@H]2[C@@H](CC(=O)N3Cc4ccccc4C[C@H]3CO)O[C@]3(C(=O)N(Cc4cccc(N5C(=O)COc6ccccc65)c4)c4ccccc43)[C@H]2C)cc1 | 0.566 | 1.33 (inactive) | 0.0905 | -0.177 | 0.423 | 0.629 | 0.344 | 1.07 | 0.692 | 1.11 | 1.16 | 1 | 0.261 | 0.269 | 1.26 | 1.76 | -0.0295 | 1.25 | 0.0948 | -0.438 (inactive)
CN(C)CCCCCCNC(=O)[C@@H]1C[C@@H]2C(=O)NCC(=O)N2[C@@H]1c1cccc(OCCO)c1 | -0.615 | 1.04 (inactive) | 0.113 | -0.0519 | 0.63 | 2.54 | 0.212 | 1.3 | 1.35 | 1.22 | 2.96 | 1.28 | 0.446 | 0.232 | 1.34 | 0.826 | 0.295 | 1.36 | -0.0165 | -0.791 (inactive)
COc1ccc(C#Cc2ccc3c(c2)[C@]2(C(=O)N3)[C@H](c3ccc(OCCO)cc3)N3[C@H](c4ccccc4)[C@H](c4ccccc4)OC(=O)[C@H]3[C@@H]2C(=O)Nc2nc3ccccc3s2)cc1 | 0.562 | -0.0127 (inactive) | 0.217 | -0.0267 | 0.645 | 2.22 | 0.534 | 1.29 | 0.57 | 1.13 | 0.842 | 1.17 | 0.862 | 0.88 | 1.3 | 1.28 | -2.06 | 1.57 | 0.764 | -3.84 (inactive)
COc1cc2c(cc1O)C(c1ccc(CN3CCCC3)cc1)N(Cc1sc3ccccc3c1Cl)CC2 (stereo not given) | -0.185 | 0.0786 (inactive) | 0.0394 | -0.0861 | 0.752 | 0.415 | 0.179 | -0.209 | 1.05 | 1.11 | 0.423 | -0.18 | 0.0344 | 0.455 | 1.03 | 1.17 | -0.763 | 0.501 | 0.421 | 1.14 (inactive)
[N-]=[N+]=NCc1ccccc1C[C@]1(C(=O)N2CCOCC2)N=C(c2ccc(OCCCO)cc2)O[C@H]1c1ccccc1 | 0.905 | 0.271 (inactive) | 0.0582 | -0.14 | 0.501 | 1.07 | 0.444 | 0.965 | -0.731 | 1.07 | 1.22 | 0.672 | -0.0665 | 0.909 | 0.826 | 0.816 | 0.078 | 0.0094 | 0.359 | 0.4 (inactive)
C=CCC(OC(C)=O)[C@@H]1[C@@H](N(Cc2ccc(-c3cccc(C(F)(F)F)c3)o2)C(=O)c2ccc(C)cc2)c2cc(OCCCO)ccc2N1C(=O)c1ccc2ccccc2n1 (stereo not given in full) | -0.706 | 0.936 (inactive) | 0.116 | -0.0255 | 0.053 | 0.163 | 0.497 | 0.0508 | 0.232 | -0.335 | -0.614 | -0.369 | -0.223 | 0.33 | 0.839 | 0.131 | 0.61 | 0.727 | 0.717 | -1.25 (inactive)
COC(=O)[C@@]1(Cc2ccc(OC)cc2)[C@H]2c3cc(C(=O)N4CCCC4)n(CCN4CCOCC4)c3C[C@H]2CN1C(=O)c1ccccc1 | 1.06 | 1.42 (inactive) | 1.72 | 1.05 | 0.87 | 3.42 | 0.94 | 1.29 | 0.265 | 0.991 | 0.954 | 1.19 | 1.75 | 0.998 | 0.193 | -0.125 | 0.892 | -0.499 | 0.76 | 1.12 (inactive)
